# Compound activity deposited in PubChem by National Center for Advancing Translational Sciences (NCATS).
# The full list was thinned out, with hits kept by preference.
# Shiga toxin inh – Shiga toxin inhibition; Vero cells, Shiga toxin protein synthesis inhibition reporter; inhibition, % at 38.7 µM; 290,000 compounds, 9.2% hits; AID 2315; in the data active = inhibition mostly above about 28%, no sharp cut-off; inactive = mostly below about 43%; also: 0% is about no effect
# CHX counter – counter-screen hit for Shiga toxin inhibitors, cycloheximide | AID 2314 | max response, % | 300,000 compounds, 12% hits | cell reporter, cycloheximide protein synthesis inhibition counterscreen; in the data active = max response mostly above about 13%, no sharp cut-off; inactive = mostly below about 14%; also: read at 38.3 µM for the half of the compounds with a filed dose; 0% is about no effect
# MARV entry inh – inhibitors of Marburg virus binding or cell entry. Marburg virus pseudotyped entry inhibition, cell reporter. 300,000 compounds, 1.8% hits. AID 540276. Potency, µM (top dose mostly 37.8 µM), without a hit: top-dose activity change, negative = inhibition, hits mostly inhibitors; calls by dose curve; tested in HEK293 cells; also: potency is read from the fitted curve at half-maximal effect; % is scaled to controls: 0 for no effect and ±100 for the full control effect
# AMA1 RON2 block – disrupts binding of P. falciparum AMA1 to RON2 | 360,000 compounds, 0.2% hits | Potency, µM (top dose mostly 58.2 µM), without a hit: at the highest dose activity change, negative = inhibition, actives largely listed as inhibitors | AlphaScreen AMA1-biotinylated RON2 peptide binding; active = well fitted inhibition curve with a large enough effect; inconclusive = small, poorly fitted or top-dose-only effect; inactive = no such curve, though single readings can be large or run the other way;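 also: potency is read from the fitted curve at half-maximal effect; 0% = vehicle wells and -100% = peptide control; nearly all actives have a fitted effect of over 45% in size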
#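 AMA1 (3D7) with his tag at 25 nM final met compounds first, then biotinylated RON2 peptide at 25 nM; detection used donor plus acceptor beads, 10 µg/mL apiece, read by AlphaScreen after 30 min at room temperature.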
# Lassa entry inh – Lassa virus entry inhibition; Lassa virus pseudotype entry inhibition, cell reporter; Potency, µM (top dose mostly 37.9 µM), for the others: at the highest dose activity change, negative = inhibition, actives largely listed as inhibitors; 300,000 compounds, 1.2% hits; AID 540256; calls by dose curve; tested in HEK293 cells; also: potency is read from the fitted curve at half-maximal effect; % is scaled to controls: 0 for no effect and ±100 for the full control effect; nearly all actives have a fitted effect of over 50% in size
# Starred values were filed as active, the others as inactive; ? = inconclusive; / = no result given; + = active, no number; [ ] = another dose, or the depositor's remark.
SMILES,Shiga toxin inh,CHX counter,MARV entry inh,AMA1 RON2 block,Lassa entry inh
COc1ccccc1Cn1c(/C=C/c2ccccc2)nc2ccccc21,87*,74*,?,13%,?
CCCn1cc(CN2CCC(n3nccc3NC(=O)c3ccccc3)CC2)c(C)n1,6,-1,18%,2%,12%
COc1cc(C=NNc2nc3c([nH]2)c(=O)n(C)c(=O)n3C)ccc1O,/,/,-5%[46.1 µM],28%,10%[46.1 µM]
CCCCOC(=O)c1ccc(NC(=S)NC(=O)c2ccco2)cc1,5,6,?,23%,16µM*
COc1ccccc1Cn1c(C(C)C)nc2ccccc21,-11,-3,/,-7%,/
NS(=O)(=O)c1ccc(N=Nc2c(O)[nH]c3ccc(-c4cnco4)cc23)cc1,/,/,/,/,13µM*
Cc1ccc(NC(=O)C2CCN(c3nc4ccccc4[nH]3)CC2)c(C)c1,/,/,/,/,10%[46.1 µM]
S=C(Nc1cccnc1)Nc1cccc2cnccc12,-14,1,-13%[46.1 µM],-20%,7%
O=C(Nc1ccc(F)cc1)C1=CC(=O)N2CCN=C2S1,-20,7,/,/,/
OC(c1ccccn1)C(O)c1ccccn1 (centres undefined),/,/,3%,14%,1%[46.1 µM]
C/C(=N\Nc1nc(N2CCCCC2)nc(N2CCOCC2)n1)c1ccccc1O,24,-2,1.8µM*,22%,7.1µM*
COc1ccc(OC)c(NC(=O)c2ccc(Cl)cc2)c1,23,10,-30%[46.1 µM],-23%,-19%
COc1ccc(NC(=S)NC(=O)Cc2ccccc2)c(OC)c1,/,-2,7%[46.1 µM],12%,-3%[46.1 µM]
Cc1ccccc1NCCNc1ccccc1C,-1,9,1%,-13%,-13%
O=C(O)c1cc2ccccc2cn1,/,/,29%[46.1 µM],-93%,22%[46.1 µM]
CCN(CC)c1ccc2c(-c3ccc(S(=O)(=O)O)cc3S(=O)(=O)[O-])c3ccc(=[N+](CC)CC)cc-3oc2c1,-2,-8,-12%,14µM*,16%
CCCCOc1ccc(-c2csc(N)n2)cc1[N+](=O)[O-],127*,86*,?,-26%,?
O=C(C1CCCCC1)N1CCN(c2ccnc3cc(Cl)ccc23)CC1,-9,-10,?,0%,7.9µM*
O=C(NCc1ccncc1)c1nc(-c2ccc(C(F)(F)F)cc2)no1,-6,-5,10%[46.1 µM],10%,-8%
Cc1c2c(c(O)c3c(O)cccc13)C(=O)O[C@H]2C1C(N(C)C)C(O)=C(C(N)=O)C(=O)[C@H]1O (some centres undefined),11,-9,/,/,/
CC(=O)c1cnc2c(-c3ccccc3)c(-c3ccccc3)nn2c1C,-6,-2,/,3%,/
Cc1cccnc1NC(=O)c1ccc2c(c1)OCO2,/,/,6%,12%,2%
O=S(=O)(Cc1ccccc1)N1CCN(Cc2ccc(F)cc2Cl)CC1,-18,-2,/,-7%,/
COc1cccc(/C=N/Nc2cc(Cl)nc(C)n2)c1O,54*,32*,26%,112%,2%
O=C(c1ccc(Cl)cc1)c1cnc(Nc2ccccc2Cl)s1,120*,50*,?,-3%,-2%
SMILES,Shiga toxin inh,CHX counter,MARV entry inh,AMA1 RON2 block,Lassa entry inh
N#C/C(=C\c1c[nH]c2ccccc12)C(N)=O,27,9.0*,/,-1%,/
CCOc1ccc(/C=C/C(=O)C(C(N)=O)=C2SCCS2)cc1,57*,34*,?,-17%,2%
Cc1ccc(NC(=O)N2CCc3ccccc32)cc1C,98*,31*,?,-20%,?
Cc1ccnc(NC(=O)c2cc3ccccc3o2)c1,/,/,1.1µM*,0%,?
COc1ccc(/C=C/C(=O)Nc2ccc(N3CCOCC3)cc2)cc1,9,3,-6%,14%,17%
CCC(CC)C(=O)Nc1ccc(Sc2ccc([N+](=O)[O-])cc2)cc1,-4,6,-14%,-6%,10%
COc1ccccc1CNc1ncnc2c1nnn2C,/,/,/,/,-7%[46.1 µM]
Oc1ccc(CN2CCN(Cc3ccccc3)CC2)c2cccnc12,-15,-6,-13%,-89%,?
O=C(CSc1ccc(Cl)cc1)Nc1ccc(N2CCN(c3ccccc3)CC2)c(F)c1,-10,-2,0%,-7%,3%
Cc1ccc(NC(=O)c2c(C)oc3ncn(CC(C)C)c(=O)c23)nc1,/,/,/,/,27%[46.1 µM]
Cc1ccc2oc(-c3ccco3)cc(=O)c2c1,71*,39*,-2%[46.1 µM],-3%,-30%
Cc1ccc(NC(=O)c2ccc(OC(=O)c3ccco3)cc2)cc1,73*,36*,0%,-2%,7%
O=C(c1ccccc1)c1c(O)nc(-c2ccccc2)n(-c2ccccc2)c1=O,78*,54*,23%,22%,-13%
Nc1ccc(Cl)c(-c2nc3ncccc3o2)c1,59*,43*,1%,0%,?
O=C(Nc1ccc(N2CCOCC2)cc1)c1ccc2ncsc2c1,/,/,?,-3%,?
O=S(=O)(N/N=C/c1ccccc1OCc1ccc(Cl)cc1)c1ccccc1,+,23*,?,6%,-12%
CC(C)C(=O)NC(=S)Nc1ccc(S(=O)(=O)NC2CCCCC2)cc1,19,5,/,-4%,/
Cc1cccc(NC(=O)CSc2nnc(-c3cc(C)n(-c4ccccc4)c3C)o2)c1C,33*,25*,-5%,-27%,?
O=C(Nc1ccccc1)c1csc(-c2ccccc2)n1,43*,26*,?,5%,-17%
COC1=C/C(=C/c2c(N)n3c(nc2=O)sc2cc(S(C)(=O)=O)ccc23)C=CC1=O,23,9,/,6%,/
Cc1nc2ccccc2c(=O)n1-c1ccc([N+](=O)[O-])cc1,64*,42*,?,3%,?
Cc1ccc(NC(=O)c2ccc3nccnc3c2)c(C)c1,31*,23*,?,-9%,2%[46.1 µM]
CCOc1ccc2oc(=O)cc(CN3CCN(c4ccc(OC)cc4)CC3)c2c1,/,/,3%[46.1 µM],/,9%[46.1 µM]
Cn1ccc(NC(=O)CCl)n1,23,29*,?,-16%,?
COc1ccc(-c2nc(C#N)c(NCC3CCCO3)o2)cc1OC (centres undefined),11,23*,-1%,-14%,1%
Cc1ccc(N/C=C/C(=O)c2cccs2)cc1,17,24,/,-3%,/
CC(C)(C)c1ccc(C(=O)/C=C2\NC(=O)CS2)cc1,49,26*,-20%[46.1 µM],15%,?
Cc1cccc(C(=O)NCC(=O)OCc2cc(=O)n3nc(CC(C)C)sc3n2)c1,/,/,/,/,1%[46.1 µM]
C1CSC2(N1)C1CC3CC(C1)CC2C3 (centres undefined),-11,-3,0%,7%,12%
CCCN1C(=O)/C(=C/c2ccc(N3CCCC3)c(C)c2)NC1=S,50*,19*,?,-11%,?
